Screening results as filed in PubChem BioAssay.
This excerpt belongs to a sample that is enriched for hits.
IDE exosite inh – displaces the probe from the exo-site of human IDE | P14735 | purified IDE, FL-6b probe fluorescence polarization; hits give low values | z-score at 20 µM | hit rate 6.3% among 17,000;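 active means z-score of -3 or lower, meaning strong loss of probe binding signal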;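 further: His-tagged human IDE residues 42-1019 made in E. coli with 30 nM FL-6b probe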
Target sequence (P14735 42-1019 limits assumed): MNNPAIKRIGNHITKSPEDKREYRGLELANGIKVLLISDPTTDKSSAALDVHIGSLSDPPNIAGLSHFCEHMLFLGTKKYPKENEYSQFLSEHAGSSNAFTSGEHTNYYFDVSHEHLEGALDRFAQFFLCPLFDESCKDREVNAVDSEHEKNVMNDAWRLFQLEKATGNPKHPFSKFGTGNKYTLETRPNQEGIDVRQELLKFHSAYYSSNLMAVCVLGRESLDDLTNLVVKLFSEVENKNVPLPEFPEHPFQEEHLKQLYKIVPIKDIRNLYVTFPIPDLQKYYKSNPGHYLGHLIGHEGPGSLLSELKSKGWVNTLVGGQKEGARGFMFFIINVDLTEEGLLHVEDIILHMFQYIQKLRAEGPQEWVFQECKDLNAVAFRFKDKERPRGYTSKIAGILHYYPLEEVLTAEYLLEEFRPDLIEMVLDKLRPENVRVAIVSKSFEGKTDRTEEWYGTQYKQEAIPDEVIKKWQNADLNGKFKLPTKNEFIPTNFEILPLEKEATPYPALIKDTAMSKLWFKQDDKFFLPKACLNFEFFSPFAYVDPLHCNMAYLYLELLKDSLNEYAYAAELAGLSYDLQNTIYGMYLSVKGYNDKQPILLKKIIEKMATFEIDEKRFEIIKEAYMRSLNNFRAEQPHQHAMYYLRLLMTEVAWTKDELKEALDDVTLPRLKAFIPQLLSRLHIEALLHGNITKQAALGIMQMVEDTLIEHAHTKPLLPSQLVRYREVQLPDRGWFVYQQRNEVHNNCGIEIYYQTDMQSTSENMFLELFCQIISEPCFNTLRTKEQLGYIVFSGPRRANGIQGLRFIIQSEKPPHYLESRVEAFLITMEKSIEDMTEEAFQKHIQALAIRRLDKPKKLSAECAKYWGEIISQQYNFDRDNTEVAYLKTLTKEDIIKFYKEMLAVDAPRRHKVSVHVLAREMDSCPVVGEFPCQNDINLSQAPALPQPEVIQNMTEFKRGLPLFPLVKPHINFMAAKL
* hit, by the source's call.

Results for CC(C)(O)C#Cc1ccc([C@@H]2[C@@H](CO)N3CCCCN(C(=O)c4cccc(F)c4)C[C@H]23)cc1 ?
IDE exosite inh: 1.6

What do the screens show for `COc1ccc2c3c([nH]c2c1)[C@@H](CO)NCC31CCN(C(=O)C2CCOCC2)CC1`?
IDE exosite inh: 0.28

Results for O=C(C1CC1)N1CC(=O)N2[C@H](CO)[C@@H](c3ccc(C#Cc4cccc(F)c4)cc3)[C@H]2C1 ?
IDE exosite inh: -3.1*

What do the screens show for `COc1ccccc1C#Cc1ccc([C@@H]2[C@@H](CO)N3CCCCN(CCC(F)(F)F)C[C@@H]23)cc1`?
IDE exosite inh: -5.6*

What do the screens show for `O=S(=O)(c1ccccc1)N1CCCCN2[C@@H](CO)[C@H](c3ccc(C#Cc4ccccc4)cc3)[C@@H]2C1`?
IDE exosite inh: 3.8

How did CC(C)NC(=O)N1CCCCN2[C@H](CO)[C@H](c3ccc(C#CC4CC4)cc3)[C@H]2C1 do in these assays?
IDE exosite inh: -1.7

How did COc1ccc2c3c([nH]c2c1)[C@H](CO)N(C(=O)c1ccc(F)cc1)CC31CCN(Cc2cccnc2)CC1 do in these assays?
IDE exosite inh: -0.37

Results for COc1ccccc1NC(=O)N1CC(=O)N2[C@H](CO)[C@@H](c3ccc(-c4ccc(F)cc4)cc3)[C@H]2C1 ?
IDE exosite inh: 1.1

Results for CC(C)C#Cc1ccc([C@@H]2[C@H]3CN(S(=O)(=O)Cc4ccccc4)CCCCN3[C@H]2CO)cc1 ?
IDE exosite inh: 4.9

Results for CCC(=O)N1CCCCN2[C@H](C1)[C@H](c1ccc(C#Cc3cccnc3)cc1)[C@@H]2CO ?
IDE exosite inh: -3.5*

What do the screens show for `COc1ccccc1-c1ccc([C@@H]2[C@@H](CO)N(C(=O)C3CC3)[C@H]2C#N)cc1`?
IDE exosite inh: -7.8*

How did O=C(c1cccnc1)N1CCCCN2[C@H](CO)[C@H](c3ccc(C#Cc4cccnc4)cc3)[C@H]2C1 do in these assays?
IDE exosite inh: 4.7

How did CCCC(=O)N1CC2(C1)CN(CC1CC1)[C@@H](CO)c1[nH]c3cc(OC)ccc3c12 do in these assays?
IDE exosite inh: -1.3

What do the screens show for `CO[C@H]1CN(C)C(=O)c2ccc(NC(=O)c3ccno3)cc2OC[C@H](C)N(S(C)(=O)=O)C[C@H]1C`?
IDE exosite inh: 1.1

How did CN(C)CC(=O)N1CC(=O)N2[C@H](C1)[C@@H](c1ccc(C#Cc3cccnc3)cc1)[C@@H]2CO do in these assays?
IDE exosite inh: 0.64

Results for O=C(C1CCOCC1)N1C[C@H]2[C@@H](c3ccccc31)[C@H](CO)N2C(=O)Cc1ccccn1 ?
IDE exosite inh: 2

Results for CN1CCN(C(=O)C[C@H]2CC[C@@H]3[C@H](COC[C@H](O)CN3C(=O)c3ccccc3F)O2)CC1 ?
IDE exosite inh: -0.49

What do the screens show for `Cc1ccccc1-c1ccc([C@H]2[C@H]3CN(S(=O)(=O)c4cn(C)cn4)CCCCN3[C@H]2CO)cc1`?
IDE exosite inh: -3.6*

Results for CN1c2ccc(-c3ccccc3)cc2[C@H]2[C@H](CCN2C(=O)CC2CC2)[C@@H]1CO ?
IDE exosite inh: 1.7

How did C[C@@H]1CCCCO[C@@H](CN(C)C(=O)NC2CCCCC2)[C@H](C)CN([C@@H](C)CO)C(=O)c2cc(N(C)C)ccc2O1 do in these assays?
IDE exosite inh: 1.5

Results for O=C(c1ccc(F)cc1)N1CC(=O)N2[C@H](CO)[C@@H](c3ccc(/C=C/c4ccccc4)cc3)[C@@H]2C1 ?
IDE exosite inh: 0.7

How did C[C@H]1CN([C@@H](C)CO)S(=O)(=O)c2ccc(-c3cccc(C#N)c3)cc2O[C@@H]1CN(C)C(=O)c1ccccc1 do in these assays?
IDE exosite inh: 0.42

What do the screens show for `O=C(NC1CCCC1)N1CCCCN2[C@H](C1)[C@@H](c1ccc(-c3cncnc3)cc1)[C@@H]2CO`?
IDE exosite inh: 3.6

What do the screens show for `O=S(=O)(NC[C@@H]1[C@H](c2ccccc2)[C@@H](CO)N1CC1CC1)c1ccccc1`?
IDE exosite inh: -2.6

Results for COc1ccccc1CN1[C@@H]2CN(C(=O)c3cccnc3)c3ccccc3[C@@H]2[C@@H]1CO ?
IDE exosite inh: -0.41

What do the screens show for `O=C(C1CCCCC1)N1CC(=O)N2[C@H](C1)[C@H](c1ccc(-c3ccccc3F)cc1)[C@@H]2CO`?
IDE exosite inh: -0.71

How did Cc1ccccc1S(=O)(=O)N1CC(=O)N2[C@H](CO)[C@@H](c3ccc(C#CCC4CCCC4)cc3)[C@@H]2C1 do in these assays?
IDE exosite inh: 4.8

What do the screens show for `Cc1cccc(-c2ccc([C@@H]3[C@@H](CO)N4CCCCN(S(=O)(=O)c5cn(C)cn5)C[C@H]34)cc2)c1`?
IDE exosite inh: -0.7

What do the screens show for `CN(C)CC#Cc1ccc([C@H]2[C@@H](CO)N3CCCCN(C(=O)Nc4ccc(F)cc4)C[C@H]23)cc1`?
IDE exosite inh: 1

What do the screens show for `OC[C@H]1[C@@H](c2ccc(/C=C/c3ccccc3)cc2)[C@@H]2CN(Cc3ccncc3)CCCCN12`?
IDE exosite inh: -7.9*

Results for CCCC(=O)Nc1ccc2c(c1)C(=O)N(C)[C@H]1CC[C@H](CC(=O)NCc3cccc(F)c3)O[C@@H]1CO2 ?
IDE exosite inh: -0.24

Results for Cc1ccc(-c2ccc([C@@H]3[C@H]4CN(C(=O)Nc5cccc(F)c5)CCCCN4[C@H]3CO)cc2)cc1 ?
IDE exosite inh: 5.1

Results for COc1ccc(C#Cc2ccc([C@H]3[C@H](CO)N4C(=O)CN(C(=O)c5cccnc5)C[C@@H]34)cc2)cc1 ?
IDE exosite inh: -0.48

Results for COc1ccccc1-c1ccc([C@@H]2[C@@H](CO)N(C(=O)C3CCOCC3)[C@H]2C#N)cc1 ?
IDE exosite inh: -11*

What do the screens show for `O=C1CN(S(=O)(=O)Cc2ccccc2)C[C@@H]2[C@H](c3ccc(C#Cc4cccc(F)c4)cc3)[C@H](CO)N12`?
IDE exosite inh: 0.44

How did CC(=O)N1CCCCN2[C@H](CO)[C@@H](c3ccc(-c4cccc(C)c4)cc3)[C@@H]2C1 do in these assays?
IDE exosite inh: -3.5*

How did CCC(=O)N1CC(=O)N2[C@H](CO)[C@@H](c3ccc(C#Cc4cccc(F)c4)cc3)[C@H]2C1 do in these assays?
IDE exosite inh: 2.6

What do the screens show for `COc1ccc(S(=O)(=O)Nc2ccc3c(c2)C(=O)N([C@H](C)CO)C[C@H](C)[C@@H](CN(C)S(=O)(=O)c2ccc(Cl)cc2)OCCCC[C@@H](C)O3)cc1`?
IDE exosite inh: 0.088

Results for COc1ccccc1-c1ccc([C@@H]2[C@H]3CN(S(=O)(=O)c4cn(C)cn4)CCCCN3[C@H]2CO)cc1 ?
IDE exosite inh: -8.4*

Results for O=C(CC1CC1)N1CC(=O)N2[C@H](CO)[C@H](c3ccc(C#Cc4ccccc4)cc3)[C@@H]2C1 ?
IDE exosite inh: -10*

What do the screens show for `CO[C@H](CN(C)C(=O)C1CCOCC1)[C@H](C)CN(C(=O)Nc1ccc(C(F)(F)F)cc1)[C@@H](C)CO`?
IDE exosite inh: -0.56

How did COc1ccc(NC(=O)N2CCCCN3[C@@H](CO)[C@H](c4ccc(-c5ccccc5F)cc4)[C@@H]3C2)cc1 do in these assays?
IDE exosite inh: -0.77

Results for C/C=C/c1ccc([C@@H]2[C@@H](CO)N3C(=O)CN(C(=O)Cc4cccnc4)C[C@H]23)cc1 ?
IDE exosite inh: 1.1

What do the screens show for `COc1ccccc1S(=O)(=O)N1CC[C@@H]2[C@H]1c1cc(C#CC3CCCCC3)ccc1N[C@@H]2CO`?
IDE exosite inh: -0.4

How did CNC[C@H]1OCc2ccccc2-c2ccccc2C(=O)N([C@@H](C)CO)C[C@@H]1C do in these assays?
IDE exosite inh: 1.1

How did COc1ccc(-c2ccccc2[C@H]2[C@@H](C#N)N(C(=O)C3CCOCC3)[C@H]2CO)cc1 do in these assays?
IDE exosite inh: 2

Results for O=S(=O)(Cc1ccccc1)N1CCCCN2[C@H](C1)[C@H](c1ccc(-c3ccccc3)cc1)[C@@H]2CO ?
IDE exosite inh: 2.8

How did C[C@H](CO)N1C[C@H](C)[C@H](CN(C)Cc2ccc3c(c2)OCO3)Oc2ccc(NC(=O)C3CCCCC3)cc2C1=O do in these assays?
IDE exosite inh: 1.1
